Assay results: the supplement of paper PMC3334620
The full ranking holds about 33,000 sequences; the median of “E-score (-0.5 to 0.5)” is about -0.012, and the highest 2% start at about 0.29. This is one part of a sample in which the highest values are shown more often than they occur.

These sequences were tested against T1, Ybr033w (UniProt P38073) (assay: PBM E-score (8-mer binding enrichment) (E-score (-0.5 to 0.5)); higher = stronger / more preferred TF binding). Conditions: protein concentration: 200 nM; construct: GST-full length.
T1 sequence: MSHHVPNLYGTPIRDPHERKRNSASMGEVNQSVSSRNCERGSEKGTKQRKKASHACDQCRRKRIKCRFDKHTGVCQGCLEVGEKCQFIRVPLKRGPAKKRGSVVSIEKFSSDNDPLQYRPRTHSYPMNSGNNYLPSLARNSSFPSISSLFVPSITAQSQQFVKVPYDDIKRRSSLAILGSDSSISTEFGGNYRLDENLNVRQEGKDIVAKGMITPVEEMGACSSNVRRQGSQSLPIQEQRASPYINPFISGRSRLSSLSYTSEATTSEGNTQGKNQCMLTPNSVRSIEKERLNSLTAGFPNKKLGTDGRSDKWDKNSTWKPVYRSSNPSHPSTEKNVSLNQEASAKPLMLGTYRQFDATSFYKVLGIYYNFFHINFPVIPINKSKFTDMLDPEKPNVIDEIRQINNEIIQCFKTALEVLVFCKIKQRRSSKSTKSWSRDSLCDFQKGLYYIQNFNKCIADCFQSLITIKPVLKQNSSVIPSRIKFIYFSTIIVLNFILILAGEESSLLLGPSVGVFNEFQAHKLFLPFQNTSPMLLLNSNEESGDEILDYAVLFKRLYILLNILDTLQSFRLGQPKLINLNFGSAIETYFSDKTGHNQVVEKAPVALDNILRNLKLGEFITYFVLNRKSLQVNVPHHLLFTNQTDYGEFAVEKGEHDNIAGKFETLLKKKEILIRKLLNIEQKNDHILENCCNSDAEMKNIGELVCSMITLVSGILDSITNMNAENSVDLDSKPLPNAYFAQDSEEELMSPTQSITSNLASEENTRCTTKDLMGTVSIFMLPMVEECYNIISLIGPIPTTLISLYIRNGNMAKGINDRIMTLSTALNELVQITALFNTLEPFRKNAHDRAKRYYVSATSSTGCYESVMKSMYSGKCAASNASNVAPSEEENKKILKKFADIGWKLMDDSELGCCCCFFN
Method in brief: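 GST-tagged yeast TFs (full-length or DNA-binding domain) were made by PURExpress in vitro transcription/translation and applied at about 100-200 nM to universal all-10-mer Agilent arrays. The arrays were made double-stranded by primer extension, on fresh or once-stripped slides. Bound protein was detected with fluorescent anti-GST, and scans were normalised with masliner. Each ungapped eight-base word, pooled with its reverse complement, received an E-score (modified Wilcoxon-Mann-Whitney statistic) from the Universal PBM Analysis Suite.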

Row | Sequence | PBM E-score
1 | CCATTTAG | -0.056
2 | TACATTAA | 0.345
3 | CATTTAAA | 0.21
4 | CTTGTAGA | -0.145
5 | AGAATGGA | 0.0873
6 | AACTGCTT | 0.0101
7 | CTTATTTC | 0.235
8 | CACACTAA | 0.299
9 | AAAATGGA | 0.197
10 | AGTCCAAC | -0.12
11 | AAATCCGA | 0.12
12 | CATATTAA | 0.347
13 | AGGAATAC | -0.131
14 | AAATTTGG | 0.0261
15 | AGTCTCAC | -0.0327
16 | AAATCGAC | 0.142
17 | CGGGAAAC | 0.0713
18 | CTGGCCGC | -0.0871
19 | CCCCACAA | -0.229
20 | CTCAAAAC | 0.217
21 | GTAATGGA | 0.163
22 | TAAATTGA | 0.265
23 | AGATTATG | 0.148
24 | CGGAAGAG | -0.108
25 | CGTATTAA | 0.108

Row | Sequence | PBM E-score
26 | GAGCTGCA | -0.284
27 | CCCAGTTA | -0.0098
28 | CAGTGATA | 0.0511
29 | CTGGATTC | 0.00016
30 | GGGGGAAA | -0.124
31 | ATCATGAC | 0.0647
32 | ATCTGGGC | -0.0818
33 | AGTATTTG | 0.159
34 | AGGTAGAC | -0.212
35 | AAGTACTG | 0.112
36 | ATAATCTG | 0.117
37 | GGAACGAA | 0.104
38 | ACTTATAT | 0.328
39 | AAATTCCG | 0.309
40 | GCGGATAC | 0.0188
41 | AGGATAAT | 0.36
42 | CCCAAGAG | -0.146
43 | AATATTAA | 0.349
44 | GGCAGCCA | -0.0547
45 | CGTTAAAA | -0.0301
46 | ATATCAGA | 0.289
47 | TGGAATAA | 0.417
48 | ATTCATCC | 0.349
49 | ATACAAGC | 0.209
50 | CTTAGAAA | 0.138

Row | Sequence | PBM E-score
51 | ACTGTGCA | 0.031
52 | ATGTGGCG | -0.018
53 | GACGTCAA | -0.013
54 | AGACTTTG | -0.0453
55 | CCGAATAA | 0.293
56 | AACTTGAA | 0.251
57 | ATTTCCTA | 0.101
58 | AGAGTAAA | 0.0304
59 | GAAGATAA | 0.319
60 | ACTAACCC | 0.0277
61 | CAACCTTA | 0.14
62 | GACACATC | -0.11
63 | ATATATAT | 0.141
64 | ACGGGTAT | 0.0865
65 | CAATATAA | 0.284
66 | ATGTTCCC | 0.199
67 | GGTGGCCA | -0.292
68 | ATTCCGGG | 0.188
69 | ATTAACCG | 0.295
70 | ATGGCCTG | -0.16
71 | AGAAATAG | 0.227
72 | TCAGAAAA | 0.0198
73 | CTGGATAA | 0.316
74 | CAATAACA | 0.066
75 | ACCATGAC | -0.0754

Row | Sequence | PBM E-score
76 | CATTCCGA | 0.15
77 | TAGCGTGA | 0.00864
78 | AACAAGGA | 0.12
79 | CCAGGTAG | -0.0963
80 | TGGGGAAA | 0.0688
81 | AATTTATC | 0.398
82 | AGGAAAAA | 0.431
83 | AATAGTGC | 0.123
84 | ATGATCCG | 0.412
85 | CATACAAA | 0.246
86 | ACCCAGGC | -0.0962
87 | ATTAGATG | 0.329
88 | AGTCCAGC | -0.114
89 | CTAGCGAG | -0.177
90 | ATGCACGA | -0.021
91 | CATATACA | 0.324
92 | CTACAGCA | 0.0371
93 | CAAATAAC | 0.214
94 | GTAAACAA | 0.298
95 | ACAATATC | 0.293
96 | AGAAGACG | 0.123
97 | CAAAAGTA | 0.16
98 | AGTTGTTG | 0.123
99 | TAAGCAAA | 0.179
100 | AAAGTACT | 0.177

Row | Sequence | PBM E-score
101 | CGTATAAA | 0.291
102 | CGGTTGGA | 0.0125
103 | AATTTCCT | 0.273
104 | GATTTTCA | 0.205
105 | ACGAACAT | 0.151
106 | CATTAATG | 0.23
107 | GGGAAAAC | 0.0792
108 | AGTACAAT | 0.302
109 | ATTCTCCC | 0.14
110 | TCATTAAA | 0.319
111 | CGATAATA | 0.0851
112 | ACTAGATA | 0.304
113 | ACCTTGGC | -0.0759
114 | GGCCAATA | -0.0498
115 | CAGCAGAC | -0.106
116 | GGAACACA | 0.149
117 | CGGAATAG | 0.126
118 | AAATTTAT | 0.228
119 | ACCTGAAC | -0.219
120 | ACAATCCC | 0.0235
121 | CTGACTCA | -0.0835
122 | ATATTTCG | 0.269
123 | AAGCGCAT | -0.0621
124 | AAATTTAG | 0.278
125 | CGTCTTCC | -0.215

Row | Sequence | PBM E-score
126 | ATTATTTG | 0.335
127 | ACCGACAG | -0.135
128 | GCATTAAA | 0.147
129 | ACGCACAC | 0.157
130 | AGGATACT | -0.0125
131 | ATTACAAG | 0.18
132 | GTTAATGA | 0.12
133 | CGGATGAA | 0.371
134 | ACCATCTA | 0.0217
135 | TCTCGACA | 0.0966
136 | AGATACCT | -0.0724
137 | AATTCCGA | 0.296
138 | AGTAAGAC | -0.00585
139 | CAATAATC | 0.171
140 | TATAAACA | 0.247
141 | TAGATTAA | 0.312
142 | ATATTTCC | 0.349
143 | ATATTCCC | 0.329
144 | GATAAACC | 0.236
145 | ATCTTCCC | 0.121
146 | ACCAAGCC | -0.0301
147 | CGGACAAG | -0.0192
148 | AGATAGGA | 0.00058
149 | TGTTATAA | 0.19
150 | GTGGAAGA | 0.137

Row | Sequence | PBM E-score
151 | GCTTAACA | 0.0687
152 | AAACTTAA | 0.259
153 | ATTGATCC | 0.466
154 | AGATTTCC | 0.135
155 | CATTATTA | 0.243
156 | CTTTGTTC | 0.111
157 | AGGAATTA | 0.223
158 | AAATTTTC | 0.258
159 | CCATTTGC | 0.0186
160 | CGAAGCTC | -0.147
161 | AAATGTTA | 0.149
162 | AATTTTGC | 0.142
163 | AGTTGGAT | 0.288
164 | CTTCATCC | -0.0751
165 | ATTCCGAG | 0.242
166 | TATATAAA | 0.282
167 | AGTAGTAT | 0.185
168 | GCTATTAC | -0.0504
169 | AAATGTTG | -0.0479
170 | CTACTGGC | -0.052
171 | CATACTGA | 0.212
172 | AATCACCG | -0.0481
173 | AAAAAAAT | 0.248
174 | AAAGCAAT | 0.16
175 | CGTGGTTA | -0.0128

Row | Sequence | PBM E-score
176 | GATTTTCC | 0.416
177 | AGATTGAC | 0.0305
178 | AGCATTCC | -0.043
179 | CTAACGAA | 0.0607
180 | CGTATTTA | 0.311
181 | CTATTCAA | 0.0501
182 | AGTAATTG | 0.129
183 | CATGATCC | 0.0454
184 | GAGAGGTA | -0.223
185 | GGGGAACA | 0.00453
186 | GCGGAACA | 0.265
187 | GAAAGTTA | 0.218
188 | CTCCAGTA | 0.109
189 | CAGTTATA | 0.074
190 | AAATTATC | 0.418
191 | GTGTATTA | 0.28
192 | CATTGAAC | 0.124
193 | CAGTGAAA | 0.126
194 | CGTTCTAG | -0.0499
195 | TAAAAATA | 0.285
196 | CATTTTAC | 0.298
197 | GAAGATAC | 0.17
198 | ATGACAAT | 0.293
199 | TCGACCGA | -0.0438
200 | GACATTAA | 0.166

Row | Sequence | PBM E-score
201 | CGGTGACG | -0.0845
202 | ATTTTTAG | 0.179
203 | AGAAAGTC | 0.173
204 | AGTAGCAA | 0.152
205 | CCACCCTC | -0.0745
206 | AATTTCTA | 0.209
207 | AGGTGTAC | 0.0056
208 | AAGCCATA | 0.0179
209 | TAATACTA | 0.362
210 | AGGTGCAG | -0.186
211 | AAATACTC | 0.316
212 | ATATAAAG | 0.211
213 | TAATAAGA | 0.184
214 | AGATACAG | 0.22
215 | AGAGTGTG | -0.0636
216 | ATTCCGAC | 0.157
217 | TAATAACA | 0.226
218 | CATCCGCA | 0.156
219 | ATTTAATG | 0.244
220 | AATTCTCC | 0.293
221 | GTTGCAAA | 0.231
222 | GAGTGAAA | 0.129
